High-throughput results from PubChem BioAssay.
Hits are enriched below; roughly 2.7% of the tested compounds scored in any of these assays.
BRCA1 expr act: qHTS Assay to Identify Small Molecule Activators of BRCA1 Expression; MCF7-BRCA1-FFLuc reporter, luminescence, 48 h; response scale: scaled: vehicle 0%, 10 µM genistein 100%; Potency, µM (series often up to 46.1 µM), for the others: top-dose activation, usual class: activators; hit rate 1.1% among 380,000; note: nearly all actives have a fitted effect of over 80% in size
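MCF7-BRCA1-FFLuc, 2000 cells/well; 2 h attach, 37 °C/5% CO2; compound 48 h; luciferase substrate 15 min; luminescence end-point. Norm. to genistein 10 microM max activation and DMSO; concentration-response curves fitted.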
HEK293 tox: qHTS of GLP-1 Receptor Inverse Agonists: Cytotox Screen. HEK293 cAMP-luciferase reporter cells, luminescence, 24 h. Potency, µM (top dose mostly 38.3 µM), inactives show at the top dose activity change, negative = inhibition, usual class: inhibitors. hit rate 0.13% among 410,000. AID 624418, 2012;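 note: loss of luciferase light is scored as toxicity; % is set by controls: 0 for no effect and ±100 for the full control effect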
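1536-well qHTS counterscreen of the MLSMR; 200 cells/uL, 12 h pre-incubation, 23 nL cpd, 24 h at 37 deg C 5% CO2, luciferase detection reagent, 12 min RT, luminescence. Inhibition = undesired.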
Integrin act MD: qHTS for Activators of Integrin-Mediated Alleviation for Muscular Dystrophy. Potency, µM (doses to about 38.3 µM), inactives show top-dose activation, most hits filed as activators. alpha7betagal myoblasts, beta-gal FDG fluorescence, 48 h. hit rate 0.064% among 350,000;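 note: 100% = response of the positive control SU9516; nearly all actives have a fitted effect of over 60% in size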
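Alpha7betagal+/- myoblasts (passage 13) were plated 16-24 hr, then exposed to compounds (1:260 dilution of DMSO stock) for 48 hours at 37C. After MPER lysis, β-galactosidase reporter activity was read as FDG fluorescence (ex 480/em 540) after 30 minutes.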
GLP-1R inv ag: qHTS of GLP-1 Receptor Inverse Agonists (Inhibition Mode). Glucagon-like peptide 1 receptor (Homo sapiens), P43220. HEK293 GLP-1R CRE-luciferase, luminescence, 24 h; GLP-1R form is constitutively active. Potency, µM (titrated, usually from 38.3 µM), without a hit: at the highest dose activity change, negative = inhibition, actives largely listed as inhibitors. hit rate 1.6% among 410,000. AID 624417, 2012; note: % is set by controls: 0 for no effect and ±100 for the full control effect; nearly all actives have a fitted effect of over 55% in size
Target sequence (P43220 whole entry, looked up): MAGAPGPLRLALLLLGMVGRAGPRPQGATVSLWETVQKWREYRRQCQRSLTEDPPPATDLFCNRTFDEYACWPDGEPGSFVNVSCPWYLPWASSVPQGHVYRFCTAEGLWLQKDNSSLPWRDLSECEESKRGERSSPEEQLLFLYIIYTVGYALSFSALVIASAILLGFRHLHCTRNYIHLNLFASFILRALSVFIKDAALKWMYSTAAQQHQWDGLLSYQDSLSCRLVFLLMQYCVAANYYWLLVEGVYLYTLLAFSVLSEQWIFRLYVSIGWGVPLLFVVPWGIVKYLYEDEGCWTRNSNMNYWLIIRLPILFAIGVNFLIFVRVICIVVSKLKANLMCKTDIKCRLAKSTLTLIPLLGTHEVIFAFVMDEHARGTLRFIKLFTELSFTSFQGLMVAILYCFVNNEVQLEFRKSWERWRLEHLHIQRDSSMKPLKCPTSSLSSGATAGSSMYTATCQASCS
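Assay principle: reduced luminescence from a cAMP-responsive reporter in HEK293 cells co-expressing a constitutively active GLP-1R. Conditions: 24 hr compound incubation, 37 deg C, 5% CO2.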
GLP1R ag: qHTS of GLP-1 Receptor Agonists. HEK293 GLP-1R CRE-luciferase, luminescence, 4-6 h; cells express a hypersensitive GLP-1R form. hit rate 0.007% among 380,000. AID 624172, 2012. Glucagon-like peptide 1 receptor (Homo sapiens), P43220. Potency, µM (series often up to 45.6 µM), for inactives: at the highest dose activation, actives largely listed as activators; note: % of control where 0% means no effect
* hit, by the source's call. Calls come from the whole dose curve; as a rule, active = well fitted curve in the direction sought with a large enough effect; inconclusive = small, poorly fitted or top-dose-only effect, or another doubt; inactive = no such curve, though single readings can be large; an effect the other way counts as inactive or inconclusive. Potency is the fitted concentration of half-maximal effect.

Results for Cn1ncc2c(Nc3cccc(Cl)c3)nc(Nc3cccc(Cl)c3)nc21 ?
BRCA1 expr act: -80.7%; HEK293 tox: -29.4%; Integrin act MD: -66.6%; GLP-1R inv ag: 11.2µM*; GLP1R ag: 5.9%

What do the screens show for `Cc1ccc(NC(=O)C2(c3ccc([N+](=O)[O-])cc3)CCCC2)cc1`?
BRCA1 expr act: -2.5%; HEK293 tox: -25.0%; Integrin act MD: -12.1%; GLP-1R inv ag: 10µM*; GLP1R ag: -2.2%

How did Cc1ccc(/C=C/C(=O)Nc2ncc(C)s2)o1 do in these assays?
BRCA1 expr act: 3.16µM*; HEK293 tox: 16.9%; Integrin act MD: -0.5%; GLP-1R inv ag: 27.2%; GLP1R ag: 0.5%

How did O=C1N[C@@H](Cc2ccccc2)C(=O)N2[C@@H]3N(S(=O)(=O)c4ccccc4)c4ccccc4[C@]3(Br)C[C@@H]12 do in these assays?
BRCA1 expr act: -34.6%; HEK293 tox: 16.4%; Integrin act MD: 15.8%; GLP-1R inv ag: 10µM*; GLP1R ag: 2.0%

What do the screens show for `Cc1cccc(NC(=O)CSc2nnc(-c3n[nH]c4ccccc34)o2)c1`?
BRCA1 expr act: 12.6µM*; HEK293 tox: -6.7%; Integrin act MD: -3.2%; GLP-1R inv ag: 18.6%; GLP1R ag: -5.8%

Results for COc1cccc(C(=O)Nc2cc(-c3ccccc3)no2)c1 ?
HEK293 tox: -0.1%; GLP-1R inv ag: 6.4%

Results for COC(=O)[C@@H](Cc1c[nH]c2ccccc12)NC(=O)c1ccc2c(c1)OCO2 ?
BRCA1 expr act: 3.55µM*; HEK293 tox: -2.0%; Integrin act MD: 21.8%; GLP-1R inv ag: 22.9%; GLP1R ag: -3.7%

How did CCN1C(=O)/C(=C/C=C2/CCCN2C)OC1=S do in these assays?
BRCA1 expr act: 7.08µM*; HEK293 tox: -0.4%; Integrin act MD: -20.6%; GLP-1R inv ag: 0.0%; GLP1R ag: 10.8%

What do the screens show for `O=C(c1ccc(OC2CCN(CCc3ccccc3)CC2)cc1)N1CCCC1`?
BRCA1 expr act: -15.0%; HEK293 tox: -3.0%; Integrin act MD: -8.8%; GLP-1R inv ag: inconclusive; GLP1R ag: 10.5%

What do the screens show for `COc1ccc(-n2c(C)cc(/C=C3\SC(=O)NC3=O)c2C)cc1`?
BRCA1 expr act: 11.2µM*; HEK293 tox: -2.5%; Integrin act MD: 8.4%; GLP-1R inv ag: 11.5%; GLP1R ag: 5.0%

Results for Cc1cccc(N2CCN(C(=S)c3ccc4c(c3)OCO4)CC2)c1 ?
BRCA1 expr act: -29.4%; HEK293 tox: inconclusive; Integrin act MD: -7.5%; GLP-1R inv ag: 11.2µM*; GLP1R ag: 7.7%

What do the screens show for `COc1cc(/C=N/Nc2ccc(F)cc2F)cc(OC)c1O`?
BRCA1 expr act: -61.7%; HEK293 tox: -11.3%; Integrin act MD: -26.1%; GLP-1R inv ag: inconclusive; GLP1R ag: 7.6%

Results for CC(=O)c1ccc(C(=O)N(CCCN(C)C)c2nc3c(C)c(C)ccc3s2)cc1 ?
BRCA1 expr act: -14.0%; HEK293 tox: -8.5%; GLP-1R inv ag: inconclusive; GLP1R ag: -2.7%

How did COc1cccc(NC(CNS(=O)(=O)c2ccc(C)cc2)c2ccccc2)c1 (configuration not stated) do in these assays?
HEK293 tox: -6.5%; GLP-1R inv ag: 10µM*

What do the screens show for `O=C(NC1CCCC1)C(c1ccccc1)N(Cc1ccc2c(c1)OCO2)C(=O)Cc1cccs1` (configuration not stated)?
BRCA1 expr act: -31.5%; HEK293 tox: -9.0%; Integrin act MD: 13.4%; GLP-1R inv ag: 10µM*; GLP1R ag: -3.8%

What do the screens show for `C=C[C@@]1(C)CC(=O)[C@]2(O)[C@@]3(C)[C@@H](O)CCC(C)(C)[C@@H]3[C@H](O)[C@H](OC(C)=O)[C@@]2(C)O1`?
BRCA1 expr act: -11.7%; HEK293 tox: 3.2%; GLP-1R inv ag: 37.3%; GLP1R ag: 1.26µM*

How did Cn1c(=S)[nH]c2cc(C(=O)N3CCN(Cc4cccs4)CC3)ccc2c1=O do in these assays?
BRCA1 expr act: 25.9%

What do the screens show for `O=C(Nc1ccccc1F)c1nc(S(=O)(=O)Cc2ccccc2F)ncc1Cl`?
HEK293 tox: inconclusive; GLP-1R inv ag: 11.2µM*

How did CC(C)c1cc(C(C)C)c(S(=O)(=O)N2c3ccccc3[C@@]3(Br)C[C@H]4C(=O)N[C@@H](Cc5ccccc5)C(=O)N4[C@@H]23)c(C(C)C)c1 do in these assays?
BRCA1 expr act: -52.5%; HEK293 tox: 5.0%; Integrin act MD: -7.4%; GLP-1R inv ag: 5.62µM*; GLP1R ag: -4.8%

What do the screens show for `CCN(CCCN(C)C)c1ccc(/C=C/c2ccnc3ccccc23)cc1`?
BRCA1 expr act: -14.4%

Results for CC1CN(CC(=O)Nc2cccc(C(=O)Nc3cccc(C(F)(F)F)c3)c2)CC(C)O1 (configuration not stated) ?
BRCA1 expr act: -22.8%; HEK293 tox: -22.5%; Integrin act MD: 0.0%; GLP-1R inv ag: inconclusive; GLP1R ag: 2.9%

How did Clc1cccc(CNc2cc(-c3ccccc3)nc3nncn23)c1 do in these assays?
HEK293 tox: -11.3%; GLP-1R inv ag: inconclusive

What do the screens show for `CCC[C@@H]1CCCO[C@@](C(=O)NCc2ccccn2)(C(F)(F)F)C1`?
BRCA1 expr act: -5.0%; HEK293 tox: 4.4%; Integrin act MD: 10.1%; GLP-1R inv ag: inconclusive; GLP1R ag: -3.3%

What do the screens show for `CCCN1CCN(CC2=C(C(=O)OCC)C(c3ccc(Cl)cc3)NC(=O)N2)CC1` (configuration not stated)?
BRCA1 expr act: -36.4%; HEK293 tox: -12.7%; GLP-1R inv ag: 6.9%; GLP1R ag: -0.4%

How did O=C(NCc1nnc(SCc2ccc(F)cc2)n1-c1ccc(F)cc1)C12CC3CC(CC(C3)C1)C2 do in these assays?
BRCA1 expr act: -45.8%; HEK293 tox: inconclusive; Integrin act MD: 26.8%; GLP-1R inv ag: 7.08µM*; GLP1R ag: 1.7%

What do the screens show for `Cc1c(CN(C)C)c2c(n1C)C(=O)c1ccc(Br)cc1-2`?
BRCA1 expr act: -53.5%; HEK293 tox: 8.91µM*; Integrin act MD: -37.6%; GLP-1R inv ag: 131.9%; GLP1R ag: 0.2%

How did O=C(Nc1cccnc1)c1ccc(CSc2ccccc2)cc1 do in these assays?
BRCA1 expr act: 17.6%; HEK293 tox: -0.5%; Integrin act MD: 10.7%; GLP-1R inv ag: -3.5%; GLP1R ag: 3.6%

Results for CC(=O)c1cccc(-c2csc(N3CCC(C(N)=O)CC3)n2)c1 ?
BRCA1 expr act: 0.0%; GLP1R ag: -3.0%

What do the screens show for `Cc1ccc(NC(=O)Nc2cccc([N+](=O)[O-])c2)cc1F`?
BRCA1 expr act: -43.2%; HEK293 tox: -6.8%; Integrin act MD: 4.1%; GLP-1R inv ag: inconclusive; GLP1R ag: -2.1%

Results for COc1ccc(CNC(=O)C(C)N2CCN(S(=O)(=O)c3ccccc3F)CC2)cc1 (configuration not stated) ?
BRCA1 expr act: -5.4%; HEK293 tox: -15.1%; Integrin act MD: 5.2%; GLP-1R inv ag: -4.9%; GLP1R ag: 8.6%

Results for CS(=O)(=O)NC(=O)CCC/C=C\C[C@H]1C(=O)C[C@@H](O)[C@@H]1/C=C/[C@@H](O)COc1ccccc1 ?
GLP1R ag: -5.8%

What do the screens show for `O=C(CSc1nc2ccccc2s1)CSc1nc2ccccc2s1`?
BRCA1 expr act: -2.2%; HEK293 tox: 19.0%; Integrin act MD: 3.8%; GLP-1R inv ag: -1.3%; GLP1R ag: 4.2%
